The sample as a whole holds a higher share of hits than the screen did.
VACV E9 pol inh: blocks vaccinia virus processive DNA synthesis | in vitro processive DNA synthesis, absorbance read-out; active compounds read low | normalized absorbance, % (concentration not given with the values) | AID 493162 | hit rate 0.94% among 46,000; in the data active = normalized absorbance mostly below about 85%, no sharp cut-off; inactive = mostly above about 86%
* marks the source's active call; other numbers are inactive results; ! = not active in a repeat.

SMILES | VACV E9 pol inh
COc1ccc2c3c([nH]c2c1)C(C)=NCC3 | 100
O=C(O)/C=C/c1ccc(-c2cccc(Cl)c2)o1 | 100
Cc1ccc(/C=C/C(=O)N2CCN(C(=O)/C=C/c3ccc(C)o3)CC2)o1 | 91
Cc1nnc(N2C(=N)S/C(=C\c3ccccc3Cl)C2=O)s1 | 100
Cc1nn(C(C)(C)C)c(OC(=O)c2ccccc2)c1Sc1ccccc1 | 88
O=C(NCc1ccco1)/C(=C/C=C\c1ccccc1)NC(=O)c1ccccc1 | 95
CNC(=S)NCCc1c(C)[nH]c2ccccc12 | 104
Cc1cccc(CCNC(=O)c2cc3c(=O)n(C)c4ccccc4c3s2)c1 | 101
CO[C@@]1(NC(=O)C(C(=O)O)c2ccc(O)cc2)C(=O)N2C(C(=O)O)=C(CSc3nnnn3C)CO[C@@H]21 (stereo not given in full) | 8.0*
COc1cc2nc(N3CCN(C(=O)c4ccco4)CC3)nc(N)c2cc1OC | 85*!
COc1ccc(C(=O)CSC2=NCCCCCC2)cc1 | 65*
CCc1ccc(OCCCC(=O)Nc2ncn[nH]2)cc1 | 101
Cc1ccnc(SCC(=O)Nc2cccc(C(F)(F)F)c2)n1 | 94
CC1CCN(CCCNC(=O)c2cc3c(=O)n(C)c4ccccc4c3s2)CC1 | 59*
O=c1c2c(nc(NCCO)n1Cc1ccccc1)-c1ccccc1CC21CCCCC1 | 103
CCCCn1c(N)c(C#N)c2nc3ccccc3nc21 | 95
O=C1OC(N2CCc3ccccc3C2)c2ccccc21 (stereo not given) | 100
CN1CCN(c2ncnc3sc(-c4ccccc4)cc23)CC1 | 50*
CN1CCN(c2cc(-c3ccncc3)nc3ccccc23)CC1 | 83
CCOC(=O)c1sc(N2C(=O)C(=O)/C(=C(/O)c3ccc(OC)c(C)c3)C2c2ccccc2)nc1C (stereo not given) | 69*
CC(C)(C)C(=O)Nc1ccc(O)c(-c2nc3ccccc3s2)c1 | 99
O=C1Nc2ccc(S(=O)(=O)N(CCO)CCO)c3cccc1c23 | 100
CN1CN=C(SCc2cccc(C#N)c2)NC1 | 76*
CCCNc1ncnc2c1c(-c1ccccc1)cn2-c1ccc(OC)cc1 | 100
Cc1csc(NC(=O)c2ccccc2C(=O)O)c1-c1nc2ccccc2s1 | 72*
SMILES | VACV E9 pol inh
On1c(-c2ccc(Cl)cc2)nc2ccc(Cl)cc21 | 104
Cc1ccc(C(=O)CC(SC2CCCCC2)C(=O)O)cc1 (stereo not given) | 99
Cc1sc(/N=C/c2c[nH]c3ccccc23)c(C#N)c1C | 92
Cc1cc(C(=O)OCC(=O)N(C)C2CCCCC2)c2ccccc2n1 | 101
CCOC(=O)C1=C(O)c2ccccc2NC(=O)C1 | 100
Cc1cccc2nc(CSC(=S)NCc3cccnc3)cn12 | 72*
O=C(/C=C/C(=O)N1CCN(c2ccccc2F)CC1)N1CCN(c2ccccc2F)CC1 | 104
N#Cc1c(N)n(CCc2ccccc2)c2nc3ccccc3nc12 | 94
CCOC(=O)c1cc(C#N)c(=O)[nH]c1-c1ccccc1 | 115
CC(C)c1nnc(NC(=O)C(C)(C)C)s1 | 101
Oc1ccc(N=Cc2ccccc2)cc1-c1nc2ccccc2s1 | 84*
CCCC(=O)Oc1c(Sc2ccccc2)c(C)nn1-c1ccccc1 | 86
O=C(O)CN1C(=O)c2cccc3cccc(c23)C1=O | 100
C/C=C/c1n(C)c2ccccc2[n+]1C | 103
CCc1cc2c(=O)c(-c3ccccc3)coc2cc1O | 98
Cc1ccc(C)c(CSC2=NCCN2C(=O)COc2ccccc2)c1 | 101
CCSC1=C(C#N)C(=O)NC(C(C)C)S1 (stereo not given) | 94
CC(=O)OCC1=C(C(=O)O)N2C(=O)[C@@H](NC(=O)CSc3ccncc3)[C@H]2SC1 | 60*
C/C(=N\N)c1ccc2ccccc2c1 | 83*
CCN(CC)c1ncnc2c1[nH]c1ccc(C)cc12 | 100
COCC(=O)NCCc1nc2ccccc2n1Cc1cc(C)ccc1C | 99
CCNc1nc2c(C)cccc2s1 | 104
O=Nc1c(-c2c(O)[nH]c3ccccc23)[nH]c2ccccc12 | 83*
CCSC1=NCCN1S(C)(=O)=O | 98
O=C(O)c1ccc(-c2ccc(/C=C3\Sc4ccccc4C3=O)o2)cc1 | 100
SMILES | VACV E9 pol inh
Cc1ccccc1CN1CCN(C2c3ccccc3-c3ccccc32)CC1 | 92
CC(C)(C)c1ccc(C(=O)Nc2ccc(-c3nnc4n3CCCCC4)cc2)cc1 | 81
NC(=O)c1ccc(-c2nnc(-c3ccccc3)o2)cc1 | 94
CN(C)c1ccc(/C=C2\SC(=O)NC2=O)cc1 | 102
Cc1cc2cc(CNC(=O)CC3CCCCC3)ccc2n1C | 101
O=C(O)c1ccc(Cn2c(SCc3ccccc3F)nc3ccncc32)cc1 | 109
COC(=O)C1=C(C)N(c2ccc(OC)c(OC)c2)C(=O)/C1=C\c1cc(C)n(-c2ccc(F)cc2)c1C | 100
COC(=O)[C@@]1(C)CCCC2(C)c3ccc(C(C)C)cc3CCC21 (stereo not given in full) | 100
CCOc1ccccc1C(=O)NC1CCCCCC1 | 99
O=C(O)c1cccc(N2C(=O)CCC2=O)c1 | 101
Cc1cccc(C)c1Nc1c(-c2cc(Br)ccc2O)nc2nc[nH]n12 | 100
Cc1cccc(-n2[nH]nnc2=S)c1 | 100
CC(C)c1ccccc1NC(=O)COc1ccc(Br)cc1 | 99
O=C(O)c1ccc(C2Nc3ccccc3C3C=CCC32)cc1 (stereo not given) | 10*
O=C(O)c1ccc(CSCc2c(F)cccc2Cl)o1 | 94
c1ccc(CN2CN=C(Nc3nc4ccccc4o3)NC2)cc1 | 103
COC(=O)CN1C(=O)COc2cc(S(=O)(=O)N3CCCCC3)ccc21 | 100
Cc1ccc2c(c1)N(C(=O)N1CCC(C(=O)O)CC1)CC(C)O2 (stereo not given) | 94
O=C(CSC1=NCCc2ccccc21)c1ccccc1Cl | 87
Cc1c(Cl)c(=O)oc2cc(OC(=O)C(C)NC(=O)OCc3ccccc3)c(Cl)cc12 (stereo not given) | 101
CCOC(=O)c1c(C(=O)OCC)c2n(c1-c1ccccc1)Cc1ccccc1-2 | 108
Cc1nc2ccccc2c2oc(C(=O)NC3CCCC3)cc12 | 96
CCOC(=O)N1CCN(c2cc(NCCC(=O)O)c3c4c(onc24)-c2ccccc2C3=O)CC1 | 70*
COc1ccccc1-c1nnc(NC(=O)CSC2=NCCS2)s1 | 100
Cc1onc(C(=O)N(C)C)c1-c1ccnc(=S)[nH]1 | 88*
SMILES | VACV E9 pol inh
CC1=CC(C)(C)N=C(Nc2nc(C)c3cc(C)cc(C)c3n2)N1 | 50*
COc1ccc2nc(N(CCN(C)C)C(=O)c3cccs3)sc2c1 | 95
CCOC(=O)c1ccc2c(c1)c(C)c(C)n2Cc1ccccc1 | 99
CCOC(C)n1cccc1-c1ccccc1 (stereo not given) | 98
Cc1ccc(Cn2cccc2C2=NC(Cc3ccccc3)CO2)cc1 (stereo not given) | 104
COc1ccc(N(C(=O)c2ccco2)c2ccccc2)cc1 | 99
Cc1ccc(NC(=O)Cc2c[nH]c3ccccc23)cc1 | 103
Cc1ccccc1CNCCc1c[nH]c2ccccc12 | 95
CCN1CCN(C(=O)NC(C(=O)NC2C(=O)N3C(C(=O)O)=C(CSc4nnnn4C)CSC23)c2ccc(O)cc2)C(=O)C1=O (stereo not given) | 102
Cc1nn(-c2ccccc2)c(C)c1Sc1ccccc1 | 100
O=C(Nc1nc(-c2ccc3c(c2)OCCO3)cs1)C1CC1 | 92
O=C1OC(c2ccccc2)OC(=O)C1=C/C=C/c1ccccc1 (stereo not given) | 100
COc1ccc2c(c1)c1c3n2CCN=C3N(C)CC1 | 58*

Compound activity as filed in PubChem.
